Hits are enriched below; roughly 0.5% of the tested compounds scored in any of these assays.
E coli growth-1 – bacterial growth inhibition, counter-screen for AddAB inhibitors; E. coli V3065 growth, OD600 absorbance, 18 h; inhibition, % at 11.9 µM; 0.27% of 330,000 active;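 active = inhibition above the campaign's mean inhibition across all tested compounds plus 3 SD, cut at about 9.9% in these data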;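 note: uninfected addAB+ strain grown without phage in ampicillin broth; 0% = DMSO wells and 100% = ciprofloxacin 0.95 µg/ml wells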
Tat transport – E. coli Tat transport inhibition; E. coli MC4100 TorA-mCherry Tat export, fluorescence; inhibition, % at 10 µM; 0.036% of 340,000 active; AID 488895;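 active = mean replicate inhibition at least 50% and at least half of replicates individually reaching 50%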;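 note: exported cargo escapes ClpAP degradation while cytoplasmic cargo is degraded and loses fluorescence; 0% = median of neutral control wells and 100% = median of NaSCN control wells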
AddAB inh – less growth of phage-infected E. coli with AddAB | E. coli expressing H. pylori AddAB, absorbance growth | inhibition, % at 11.9 µM | 0.29% of 330,000 active; in the data active = inhibition above about 12%;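 note: 0% = vehicle wells of infected cells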
E coli growth-2 – blocks Escherichia coli growth; OD600, 23 h; stronger effect = lower value; AID 1053175; OD600 absorbance (concentration not given with the values); 0.21% of 330,000 active;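 active = OD600 absorbance below the run mean of sample wells minus 3.6 SD, in any replicate, cut at about 0.56 in these data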
phage Ecoli inh – E. coli growth loss with phage present; 0.26% of 360,000 active; inhibition, % at 11.9 µM; growth absorbance; in the data active = inhibition above about 11%
The depositor's hits bear a star; i = inactive; / = not tested or not shown.

SMILES	E coli growth-1	Tat transport	AddAB inh	E coli growth-2	phage Ecoli inh
c1ccc(CNc2nc(NCc3ccccc3)c3ccccc3n2)cc1	1	-3	6	0.44*	/
Clc1ccc2c(c1)c1cc(Cl)ccc1n2CN1CCOCC1	-2	6	3	0.088*	1
Oc1c(CN2CCN(c3ccccc3)CC2)cc(Br)c2cccnc12	4	5	9	0.46*	5
CN1CCN(C(c2cccs2)c2nnnn2Cc2ccc(F)cc2)CC1 (stereo not given)	-2	1	1	0.45*	1
CN(C)c1ccc(C=c2c3ccccc3n3c2cc(-c2ccc(Cl)cc2)[n+]3C)cc1	/	i	/	/	-1
FC(F)(F)c1cccc(NC(=S)Nc2ccc(Cl)c(Cl)c2)c1	0	-6	1	0.4*	6
CCCCCCCCCn1c2c(c(=N)c3c1CCC3)CCC2	10*	-11	5	0.49*	/
Cc1csc(N=Cc2ccc([N+](=O)[O-])o2)n1	/	/	/	/	12.3*
CN1CC2C(c3ccc(C(F)(F)F)cc3)C3(c4cccnc4)CC2(C3)C1c1ccccc1 (stereo not given)	/	/	/	0.677	/
COC(=O)c1c(NC(=O)Cc2cccs2)sc2c1CCC(C)C2 (stereo not given)	-1	7	3	0.7	0
C=CCN1C(=O)[C@@H]2Cc3c([nH]c4ccccc34)C(c3cc(OC)c(OC)c(OC)c3)N2C1=S (stereo not given in full)	-2	-6	-1	0.69	6
CN1/C(=C/c2cc[n+](C)c3ccccc23)C=Cc2ccccc21	/	-161.2	/	0.345*	/
CC[n+]1c(C)sc2c3ccsc3ccc21	1	8	-1	0.67	4
Cc1cc(O)c(C(C)C)cc1N=Nc1ccccc1C(=O)O	-1	3	-2	0.66	-2
O=[N+]([O-])c1ccc(NC(=S)NCCc2ccc(F)cc2)cc1	10	-14	11	0.46*	9
CCCCCCCCCCCCCCCC(O)C[N+](C)(C)CCO (stereo not given)	/	52*	/	/	3
FC(F)(F)c1cc(C(F)(F)F)c2ccc(N3CCN(c4ccc(Cl)cc4)CC3)nc2n1	1	-8	1	0.75	1
COc1ccc(C=NNc2nnc(C)n2N)cc1OC	/	/	/	0.704	/
Cc1ccc(C=NNC(=O)c2ccc(Cn3cc(Br)c([N+](=O)[O-])n3)o2)o1	/	/	/	0.665	/
O=C(NN=Cc1c[nH]c2ccc(Br)cc12)c1ccn(Cc2ccc(Cl)cc2Cl)n1	/	/	/	0.769	/
COc1ccc(Cl)cc1CN1CCOCC1	0	6	3	0.66	-3
CNC[C@@H](CC1CCCCC1)NC[C@H](CC(C)C)NCCc1cccc(C(F)(F)F)c1	-2	6	0	/	4
CC1CCN(C(=O)c2ccc(S(=O)(=O)N3CCCC3)cc2)CC1	-1	55*	4	0.68	3
O=[N+]([O-])c1ccc(C=Nn2c(CO)nc3ccccc32)s1	/	/	/	0.711	/
Cc1cc(-c2ccccc2)n(-c2cc(NN=Cc3ccccc3O)ncn2)n1	/	/	/	0.708	/
SMILES	E coli growth-1	Tat transport	AddAB inh	E coli growth-2	phage Ecoli inh
Cc1ccc(C(C[N+](=O)[O-])c2c(-c3ccccc3O)[nH][nH]c2=O)cc1 (stereo not given)	0	-30	8	0.52*	5
CC(C)CC(NC(=O)c1[nH]cnc1C(=O)Nc1ccccc1)C(=O)OC(C)(C)C (stereo not given)	/	/	/	0.674	/
CCN1/C(=C\c2ccc3cc(C)ccc3[n+]2CC)Sc2cc(C)c(C)cc21	/	2	/	0.21*	8
Cc1nn(C2CCS(=O)(=O)C2)c(Cl)c1C=CC(=O)OCC(=O)Nc1ccccc1OC(F)F (stereo not given)	/	/	/	0.622	/
CC(C(=O)Nc1ccc2ccccc2c1)C1C[C@]1(C)C(NC(=O)OCc1ccccc1)c1ccccc1 (stereo not given in full)	/	/	/	0.672	/
Cc1ccc(NS(=O)(=O)c2ccc(OCC(=O)NCc3ccco3)cc2)cc1	13*	-2	10	0.75	3
C[n+]1ccccc1/C=C1\Sc2ccccc2N1CCO	0	-3	3	0.66	2
O=C(NCCc1ccc(F)cc1)Nc1ccc([N+](=O)[O-])cc1	/	0	/	0.55	7
N#CC(c1ccc(Cl)cc1)c1ccc2c(C(F)(F)F)cc(C(F)(F)F)nc2n1 (stereo not given)	2	-16	3	0.68	15*
Cc1ccc(S(=O)(=O)Nc2nc(C)c(C(=O)NN=Cc3ccccc3)s2)cc1	/	/	/	0.654	/
c1ccc(N2CCN(Cc3ccnc4ccccc34)CC2)cc1	0	8	-1	0.64	1
Cc1ccc2c(c1)S/C(=C\c1cccc[n+]1C)N2CCO	-3	7	-3	0.65	3
Cc1cc(=O)[nH]c(NN=Cc2cccc(Br)c2)n1	/	/	/	0.675	/
CCN1/C(=C/c2ccc3cc(C)ccc3[n+]2CC)Sc2ccc3sccc3c21	-3	-7	-1	0.33*	/
Cc1cc(C)nc(N=C(N)Nc2ccc(-c3ccccc3)cc2)n1	/	/	/	0.526*	/
CC(C)C[C@@H]1CN=C(N)N1C[C@@H]1CCCN1C[C@H](C)N1C[C@@H](Cc2ccccc2)N(CCCC2CCCC2)C1=N	3	-2	2	/	1
NCCCn1c(C(=O)c2cc(Cl)c(N)c(Cl)c2)c2ccc([N+](=O)[O-])cc2[n+]1[O-]	12*	9	15*	0.42*	7
Fc1ccc(Nc2nc(NCc3ccco3)c3ccccc3n2)cc1	1	-80	1	0.36*	1
COC(=O)c1c(NC(=S)NN2CCN(C)CC2)sc2c1CCC(C)C2 (stereo not given)	-5	14	-3	0.48*	3
CCCCCCn1c2c(c(=N)c3c1CCC3)CCC2	1	-10	2	0.6	3
CC1CCN(C(=O)c2ccc(S(=O)(=O)N3CCCCCC3)cc2)CC1	2	4	3	0.65	2
O=C(Cn1c(CO)nc2ccccc21)NCCc1ccc(F)cc1	10*	2	10	0.69	4
CC[n+]1c(/C=C/c2ccc(OC)c(OC)c2)ccc2ccccc21	0	-2	3	0.65	-1
CCN1/C(=C/c2ccc3cc(C)cc(C)c3[n+]2CC)Sc2cc(C)ccc21	/	-2	/	0.12*	11
FC(F)(F)c1cccc(NC(=S)NNC(=S)Nc2cccc(C(F)(F)F)c2)c1	0	/	-3	/	/
SMILES	E coli growth-1	Tat transport	AddAB inh	E coli growth-2	phage Ecoli inh
Cc1cc(N=Nc2ccccc2C(=O)O)c(C)c(C)c1O	10.0*	-1	7	0.72	1
CN(C)c1ccc(O)c2c1CC1CC3C(N(C)C)C(=O)C(C(N)=O)=C(O)[C@]3(O)C(=O)C1=C2O (stereo not given in full)	/	/	/	0.0715*	/
C=CCN1C(=O)[C@@H]2Cc3c([nH]c4ccccc34)C(c3ccc(O)cc3)N2C1=S (stereo not given in full)	-1	5	1	0.067*	/
CCN1/C(=C/c2ccc3cccc(C)c3[n+]2CC)Sc2ccccc21	5	1	9	0.46*	6
Clc1ccc2c(c1)c1ccccc1n2CN1CCOCC1	1	4	-1	0.52*	0
COc1ccc(S(=O)(=O)Nc2ccc3c(c2)C(=O)N(C(C)CO)CC(C)C(CN(C)C(=O)NC(C)C)O3)cc1 (stereo not given)	/	/	/	0.699	/
